# ATXN2 expr inh = inhibitors of ATXN2 expression; HEK-293 ATXN2-luciferase reporter, luminescence, 24 h; Potency, µM (titrated, usually from 57 µM), without a hit: at the highest dose activity change, negative = inhibition, most hits filed as inhibitors; hit rate 0.72% among 360,000; AID 1745845; also: potency is read from the fitted curve at half-maximal effect; % is scaled to controls: 0 for no effect and ±100 for the full control effect; nearly all actives have a fitted effect of over 55% in size
#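 qHTS (up to 57 uM final) was run with 24 h compound exposure of reporter cells at 37 °C. Each well was multiplexed: SteadyGlo luminescence measured ATXN2-luciferase expression after a fluorogenic Gly-Phe-AFC viability readout (25 uM final).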
# DRD3 agonist = D3 dopamine receptor (human) agonism | D3R DiscoveRx beta-arrestin cells, luminescence, 90 min | max activation, % | hit rate 0.58% among 410,000; in the data active = max activation above about 30%; also: 0% is about no effect
# Target sequence (P35462 whole entry, looked up): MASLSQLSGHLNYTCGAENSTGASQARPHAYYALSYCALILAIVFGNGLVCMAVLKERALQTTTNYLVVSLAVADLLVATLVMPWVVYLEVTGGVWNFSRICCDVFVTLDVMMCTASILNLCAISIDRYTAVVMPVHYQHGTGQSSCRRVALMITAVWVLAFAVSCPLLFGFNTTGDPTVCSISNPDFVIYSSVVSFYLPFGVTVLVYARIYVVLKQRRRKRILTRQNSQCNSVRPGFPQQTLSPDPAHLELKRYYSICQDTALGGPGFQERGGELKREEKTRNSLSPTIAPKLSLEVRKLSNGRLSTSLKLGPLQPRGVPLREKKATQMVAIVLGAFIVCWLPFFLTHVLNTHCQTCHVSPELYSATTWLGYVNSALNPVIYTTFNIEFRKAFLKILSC
#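 Cells at 1500/well, incubated overnight, then treated with pinned compounds (dopamine as control) for 90 min at 37 degrees C. DiscoveRx reagent added for 30 - 60 minutes at room temperature; luminescence read.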
# ATXN viability = reduces viability in counter-screen for ATXN expression inhibitors. AID 651635. Potency, µM (top dose mostly 56.7 µM), actives largely listed as cytotoxic. hit rate 0.49% among 400,000. S2 cells (HEK-293 line with an ATXN2-luciferase reporter) viability, CellTiter-Fluor protease fluorescence, 24 h; also: potency is read from the fitted curve at half-maximal effect; nearly all actives have a fitted effect of over 40% in size
# HepG2 tox = kills HepG2 cells in TGF-b inhibitor counter-screen | HepG2 CAGA-GFP viability, ATP luminescence, 18 h | Potency, µM (highest dose often 46.1 µM), without a hit: top-dose activity change, negative = cytotoxicity, most hits filed as cytotoxic | hit rate 0.76% among 410,000 | AID 588856; also: potency is read from the fitted curve at half-maximal effect
#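 HepG2 CAGA-GFP cells (1000/well, DMEM with 1% FBS) received compound, then TGF-beta at 500 pg/mL final, and were incubated 18 hours at 37 degrees C. Viability was read by CellTiter-Glo luminescence. Media-only wells were set as complete cell-killing and DMSO as no toxicity.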
# DRD3 antagonist = antagonists of human D3 dopamine receptor. P35462. D3R cells, DiscoveRx beta-arrestin luminescence, antagonist mode; stronger effect = lower value. max response, negative = inhibition, %. hit rate 2.5% among 360,000. AID 652054; in the data active = max response below about -50%; inconclusive = no clear call, values can overlap the other calls; also: % is scaled to controls: 0 for no effect and ±100 for the full control effect
#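 Cells expressing the human receptor were seeded at 1500 cells/well, incubated overnight at 37 degrees C in 5% CO2, then exposed to library compounds with dopamine controls for 90 minutes at 37 degrees C before luminescent detection.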
# TGFb inhibitor = inhibitors of TGF-b signaling; hit rate 1.2% among 410,000; HepG2 CAGA-GFP TGF-b/SMAD3 reporter, GFP fluorescence, 18 h; TGF-beta stimulated, 500 pg/mL final; Potency, µM (doses to about 46.1 µM), inactives show at the highest dose activity, negative = inhibition, hits mostly inhibitors; also: potency is read from the fitted curve at half-maximal effect; % is scaled to controls: 0 for no effect and ±100 for the full control effect; nearly all actives have a fitted effect of over 65% in size
#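 Cell-based qHTS in HEPG2 carrying a CAGA-GFP Smad reporter; compounds added before 500 pg/mL final TGF-beta, 18 h incubation at 37 degrees C, GFP fluorescence quantified per cell by imaging cytometry.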
# * hit, by the source's call; i = inactive; ? = inconclusive; . = no result given; ! = repeats disagree; [ ] = dose if it differs, or a comment. This is a sample that favours compounds with a hit; in the whole collection about 4.7% have one here. Unless noted, calls follow the shape of the dose curve; as a rule, active = well fitted curve in the direction sought with a large enough effect; inconclusive = small, poorly fitted or top-dose-only effect, or another doubt; inactive = no such curve, though single readings can be large; an effect the other way counts as inactive or inconclusive.
SMILES,ATXN2 expr inh,DRD3 agonist,ATXN viability,HepG2 tox,DRD3 antagonist,TGFb inhibitor
CC(=O)OC1N=C(c2ccccc2)c2ccccc2NC1=O (stereo not given),1%,8,i,14%,-50*,-2%
CCC(=O)C(CCN(C)C)(c1ccccc1)c1ccccc1,-17%,.,i,.,.,.
NCC(O)c1cc(O)c(O)cc1F (stereo not given),5%,176*,i,22%,22,-3%
COc1cc(CN2CCc3nc(N4CCN(c5ccccn5)CC4)ncc3C2)cc(OC)c1OC,?,2,?,-28%,.,-31%
C[C@]12CCC3C(CCC4=CC(O)CC[C@@]43/C=N/O)C1(O)CCC2C1=CC(=O)OC1 (stereo not given in full),?,1,i,-53%,-9,7.9µM*
Clc1ccccc1CN1CCN(c2ccccc2Cl)CC1,-18%,-30,i,-6%,-83*,-10%
Cn1ncnc2c(=O)n(C)c(=O)nc1-2,3.5µM*,-10,4.5µM*,0.2µM*,-81*,0.11µM*
COc1ccc(C(C)=O)cc1CN1CC=C(c2ccccc2)CC1,-5%,-19,i,-9%,-101*,-1%
O=C(CCCN1CCC(n2c(=O)[nH]c3ccccc32)CC1)c1ccc(F)cc1,?,-45,i,-24%,-103*,2%
Cc1ccc(C)c(-n2c(C)nc3ccccc3c2=O)c1,.,5,?,0%,-11,0%
COC1=CC(=O)[C@]2(C=C1OC)OC[C@@H]1Oc3c(ccc4c3C=CC(C)(C)O4)C(=O)[C@@H]12,?,70*,?,-13%,61,-12%
CCc1ccc(-n2nc(C)c3c(C(=O)NCCc4ccc(OC)c(OC)c4)cc(C)nc32)cc1,-31%,22,?,-18%,.,-8%
COc1cc(C)cc(CN2CC=C(c3ccccc3)CC2)c1O,.,-7,?,-24%,?,-21%
CC(c1ccccc1)n1cncc1C(=O)N1CCCC1=O (stereo not given),4%,30*,i,-7%,28,-2%
C[C@H]1CNCCc2ccc(Cl)cc21,-16%,-9,i,.,.,.
COc1cccc(C(=O)CCN[C@@H](C)[C@H](O)c2ccccc2)c1,?,-12,32µM*!,.,.,.
CC12CCC3C(CCC4(O)CC(O)CCC34C=O)C1(O)CCC2C1=CC(=O)OC1 (stereo not given),1.8µM*,9,?,-39%,-8,?
CC(C)C[C@H]1C(=O)N2CCC[C@H]2[C@]2(O)O[C@](NC(=O)C3C=C4c5cccc6[nH]c(Br)c(c56)C[C@H]4N(C)C3)(C(C)C)C(=O)N12 (stereo not given in full),-35%,21,i,-23%,-55*,-28%
CN(C)CCNC(=O)C(=O)NCC1OCCCN1S(=O)(=O)c1cccs1 (stereo not given),-8%,6,i,-3%,-6,?
COc1cc(CC(C)N)cc(OC)c1OC (stereo not given),9%[116 µM],13,?,.,.,.
OC1(c2ccc(F)cc2)CC2CCC(C1)N2Cc1nnnn1C1CCCCC1 (stereo not given),-5%,-20,i,-7%,?,?
O=c1c2ccccc2nc(/C=C/c2ccccc2)n1-c1ccc(O)cc1,-37%,22,?,-28%,31,?
Cc1ccc2c(CN3CC=C(c4ccccc4)CC3)cc(=O)oc2c1C,12%,40*,i,0%,-27,0%
C[C@]12CC[C@H]3[C@@H](CC[C@]4(O)C[C@@H](O)CC[C@]34C=O)[C@@]1(O)CC[C@@H]2C1=CC(=O)OC1,0.32µM*,0,?,-65%,4,7.1µM*
Oc1ccc2c3c1O[C@H]1[C@@H](O)C=C[C@H]4[C@@H](C2)NCC[C@@]341,53%[116 µM],-12,?,.,.,.
CCS(=O)(=O)C(C)(C)S(=O)(=O)CC,6%,6,i,.,.,.
Cc1cccc(-n2c(/C=C/c3cccc4ccccc34)nc3ccccc3c2=O)c1,.,5,.,-34%,.,?
CC(NCc1ccc(Cl)cc1)C(O)c1ccccc1 (stereo not given),-5%,-21,i,-50%,-105*,-12%

# Assay outcomes: PubChem BioAssay, National Center for Advancing Translational Sciences (NCATS)
